# According to ChEMBL document CHEMBL5724796, “Tm Shift (DSF) assay results for EUbOPEN Chemogenomics Library” (2024):
# Non-standard residues stand in square brackets, D forms with d. Residues, ends and D or L forms follow the SMILES beside them. *: point of attachment. Benzoyl(4-tBu) = CC(C)(C)c1ccc(C(=O)*)cc1; Lys(Et2) = CCN(CC)CCCC[C@H](N)C(=O)O
# Columns and labels:
# Settings in all cases: Compound concentration 20.0 uM
# [1] = target: Tyrosine-protein kinase ABL1 (Homo sapiens) (UniProt P00519)
# [2] = target: Bromodomain-containing protein 4 (Homo sapiens) (UniProt O60885)
# [3] = target: Cyclin-dependent kinase 2 (Homo sapiens) (UniProt P24941)
# [4] = target: Casein kinase I isoform delta (Homo sapiens) (UniProt P48730)
# [5] = target: Glycogen synthase kinase-3 beta (Homo sapiens) (UniProt P49841)
# [6] = target: Mitogen-activated protein kinase 1 (Homo sapiens) (UniProt P28482)
# [7] = target: T1, Aurora kinase A (Homo sapiens) (UniProt O14965)
# T1 sequence (whole entry): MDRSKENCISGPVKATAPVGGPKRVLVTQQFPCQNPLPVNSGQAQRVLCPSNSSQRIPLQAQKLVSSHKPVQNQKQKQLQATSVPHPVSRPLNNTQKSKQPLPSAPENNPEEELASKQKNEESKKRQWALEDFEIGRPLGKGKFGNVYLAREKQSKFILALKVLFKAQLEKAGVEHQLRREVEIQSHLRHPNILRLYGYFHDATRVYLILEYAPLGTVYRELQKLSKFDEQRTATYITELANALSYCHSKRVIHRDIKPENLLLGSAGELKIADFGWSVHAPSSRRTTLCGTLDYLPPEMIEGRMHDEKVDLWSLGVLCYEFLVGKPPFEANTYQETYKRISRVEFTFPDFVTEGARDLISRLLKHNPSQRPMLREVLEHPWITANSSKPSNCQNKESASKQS
# [8] = target: T2, Transcription intermediary factor 1-alpha (Homo sapiens) (UniProt O15164)
# T2 sequence (whole entry): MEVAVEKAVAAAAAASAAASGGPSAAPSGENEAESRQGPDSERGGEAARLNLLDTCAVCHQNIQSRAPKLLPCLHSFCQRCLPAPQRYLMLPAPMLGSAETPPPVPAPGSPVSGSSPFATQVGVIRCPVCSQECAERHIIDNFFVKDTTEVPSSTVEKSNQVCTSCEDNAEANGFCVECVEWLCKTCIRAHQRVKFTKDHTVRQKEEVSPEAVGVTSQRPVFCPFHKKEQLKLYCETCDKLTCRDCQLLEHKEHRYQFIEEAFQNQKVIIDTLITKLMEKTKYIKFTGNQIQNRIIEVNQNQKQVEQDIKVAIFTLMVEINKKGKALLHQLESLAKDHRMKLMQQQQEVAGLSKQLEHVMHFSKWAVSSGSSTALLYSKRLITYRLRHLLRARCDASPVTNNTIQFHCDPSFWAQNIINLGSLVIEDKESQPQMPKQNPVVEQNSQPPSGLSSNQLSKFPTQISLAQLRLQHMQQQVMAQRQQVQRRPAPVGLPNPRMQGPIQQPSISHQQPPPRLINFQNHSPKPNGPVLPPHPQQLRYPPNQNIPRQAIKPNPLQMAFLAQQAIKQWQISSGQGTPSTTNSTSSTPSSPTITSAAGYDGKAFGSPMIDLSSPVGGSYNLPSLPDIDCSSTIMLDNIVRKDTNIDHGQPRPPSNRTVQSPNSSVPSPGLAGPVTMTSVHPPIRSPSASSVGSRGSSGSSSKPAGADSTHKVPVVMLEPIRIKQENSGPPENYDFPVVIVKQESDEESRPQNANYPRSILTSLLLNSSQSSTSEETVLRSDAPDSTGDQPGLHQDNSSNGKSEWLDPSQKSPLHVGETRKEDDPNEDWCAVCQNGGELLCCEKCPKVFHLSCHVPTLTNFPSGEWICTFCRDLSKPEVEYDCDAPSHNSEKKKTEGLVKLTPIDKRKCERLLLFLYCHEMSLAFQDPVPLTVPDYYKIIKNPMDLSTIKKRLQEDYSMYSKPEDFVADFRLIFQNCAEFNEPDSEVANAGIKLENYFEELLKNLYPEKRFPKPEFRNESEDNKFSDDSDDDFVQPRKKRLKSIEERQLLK
# Casein kinase I isoform delta (Homo sapiens), sequence (P48730 whole entry, looked up, canonical isoform): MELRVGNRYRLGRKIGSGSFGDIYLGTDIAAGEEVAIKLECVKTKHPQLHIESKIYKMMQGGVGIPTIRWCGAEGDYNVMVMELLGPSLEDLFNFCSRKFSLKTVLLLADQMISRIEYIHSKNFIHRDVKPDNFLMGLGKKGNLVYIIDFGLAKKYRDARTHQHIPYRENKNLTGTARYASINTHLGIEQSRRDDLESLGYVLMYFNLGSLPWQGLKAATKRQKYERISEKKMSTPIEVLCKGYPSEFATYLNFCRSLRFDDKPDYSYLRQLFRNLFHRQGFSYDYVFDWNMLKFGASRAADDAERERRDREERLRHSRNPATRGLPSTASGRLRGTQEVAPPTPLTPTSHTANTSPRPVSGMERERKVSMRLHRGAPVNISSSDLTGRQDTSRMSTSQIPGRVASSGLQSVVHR
# Tyrosine-protein kinase ABL1 (Homo sapiens), sequence (P00519 whole entry): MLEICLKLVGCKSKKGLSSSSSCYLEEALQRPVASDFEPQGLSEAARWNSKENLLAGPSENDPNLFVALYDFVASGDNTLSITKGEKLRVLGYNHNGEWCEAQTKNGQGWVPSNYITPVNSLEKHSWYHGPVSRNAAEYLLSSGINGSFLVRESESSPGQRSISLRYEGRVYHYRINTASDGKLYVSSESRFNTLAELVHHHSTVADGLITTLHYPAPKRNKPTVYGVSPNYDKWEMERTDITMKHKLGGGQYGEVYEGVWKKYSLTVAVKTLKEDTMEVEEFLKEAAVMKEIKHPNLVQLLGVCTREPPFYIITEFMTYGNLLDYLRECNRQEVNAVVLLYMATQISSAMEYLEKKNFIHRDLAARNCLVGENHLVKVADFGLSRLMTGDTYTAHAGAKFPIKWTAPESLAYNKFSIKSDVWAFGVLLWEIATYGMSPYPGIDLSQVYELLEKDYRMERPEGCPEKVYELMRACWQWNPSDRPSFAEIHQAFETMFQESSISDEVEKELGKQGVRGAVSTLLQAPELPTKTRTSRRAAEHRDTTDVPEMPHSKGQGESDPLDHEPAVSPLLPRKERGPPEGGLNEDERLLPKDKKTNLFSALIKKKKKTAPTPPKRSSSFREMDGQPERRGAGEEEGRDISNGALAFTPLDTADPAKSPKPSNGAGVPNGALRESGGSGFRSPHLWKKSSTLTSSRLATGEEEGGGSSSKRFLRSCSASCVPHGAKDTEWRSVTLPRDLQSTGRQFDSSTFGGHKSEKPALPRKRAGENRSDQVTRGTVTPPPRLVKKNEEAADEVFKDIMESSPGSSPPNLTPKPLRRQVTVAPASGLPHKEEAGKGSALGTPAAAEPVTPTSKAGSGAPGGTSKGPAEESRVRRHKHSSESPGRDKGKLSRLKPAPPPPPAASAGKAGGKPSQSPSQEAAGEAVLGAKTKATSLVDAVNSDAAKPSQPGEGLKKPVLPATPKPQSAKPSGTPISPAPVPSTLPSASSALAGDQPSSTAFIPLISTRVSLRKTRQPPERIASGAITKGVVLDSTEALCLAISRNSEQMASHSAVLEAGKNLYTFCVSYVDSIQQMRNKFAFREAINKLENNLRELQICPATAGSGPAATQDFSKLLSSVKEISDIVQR
# Mitogen-activated protein kinase 1 (Homo sapiens), sequence (P28482 whole entry): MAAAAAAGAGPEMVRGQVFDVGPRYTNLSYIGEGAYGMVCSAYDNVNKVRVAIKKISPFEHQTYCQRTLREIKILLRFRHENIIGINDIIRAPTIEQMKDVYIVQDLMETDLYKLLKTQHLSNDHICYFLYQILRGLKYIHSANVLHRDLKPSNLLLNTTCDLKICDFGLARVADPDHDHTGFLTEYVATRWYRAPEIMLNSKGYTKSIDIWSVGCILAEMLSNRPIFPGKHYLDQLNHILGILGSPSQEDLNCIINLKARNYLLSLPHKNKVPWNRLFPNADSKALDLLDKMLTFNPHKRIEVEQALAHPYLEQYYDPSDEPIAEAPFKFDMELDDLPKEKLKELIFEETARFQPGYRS
# Glycogen synthase kinase-3 beta (Homo sapiens), sequence (P49841 whole entry, looked up): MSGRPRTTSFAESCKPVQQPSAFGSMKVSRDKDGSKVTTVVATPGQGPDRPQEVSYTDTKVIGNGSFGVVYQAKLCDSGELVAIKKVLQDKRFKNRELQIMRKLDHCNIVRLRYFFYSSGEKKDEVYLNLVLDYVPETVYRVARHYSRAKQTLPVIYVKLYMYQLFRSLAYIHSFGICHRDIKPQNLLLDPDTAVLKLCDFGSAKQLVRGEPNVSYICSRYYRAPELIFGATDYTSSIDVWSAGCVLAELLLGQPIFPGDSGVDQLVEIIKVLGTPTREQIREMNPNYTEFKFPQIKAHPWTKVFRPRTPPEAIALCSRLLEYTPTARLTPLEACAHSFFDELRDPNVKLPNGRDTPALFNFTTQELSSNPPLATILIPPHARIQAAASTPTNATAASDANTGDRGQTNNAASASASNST
Compound,ΔTm [1] [°C],ΔTm [2] [°C],ΔTm [3] [°C],ΔTm [4] [°C],ΔTm [5] [°C],ΔTm [6] [°C],ΔTm [7] [°C],ΔTm [8] [°C]
Cc1ccsc1C(=CCCN1CCC[C@@H](C(=O)O)C1)c1sccc1C,0.26,0.65,0.86,-0.21,-0.18,0.16,-1.21,0.76
CNC(=O)Cn1cc(-c2ccc3c(c2)[C@H](F)C[C@]32NC(=O)N(CC(=O)N(Cc3ccc(F)cc3)[C@@H](C)C(F)(F)F)C2=O)cn1,0.95,-4.22,1.31,0.73,1.28,-6.46,-1.03,-1.4
CCn1c(=S)[nH]c2cc3c(NCc4ccccc4N4CCC(CO)CC4)ncnc3cc21,0.75,4.86,-0.14,0.33,-0.82,0.17,-1.92,-0.23
CN(C)CCCNC(=O)c1ccc(-c2cc(O)c3ncccc3c2)cc1,1.29,1.76,0.45,0.58,0.54,0.28,-1.28,1.21
CC(C)N(C(=O)c1cc(F)ccc1Oc1cncnc1N1CC2(CCN(C[C@H]3CC[C@H](NS(C)(=O)=O)CC3)CC2)C1)C(C)C,0.57,-1.5,0.13,-0.36,-0.7,0.13,-2.37,0.16
O=C(C=Cc1ccc(O)cc1)c1ccc(O)cc1O,6.6,1.51,1.64,1.31,2.87,1.33,1.81,-0.03
N[C@@H](CCCCNC(=O)OCc1ccc([N+](=O)[O-])cc1)C(=O)N1CCCC1,0.09,-2.69,0.15,-0.16,-0.58,0.13,-1.1,-0.07
Cc1nc2ccccn2c1C(=O)CN1CCN(c2ccc(F)cn2)CC1,-0.05,0.87,0.63,-0.29,-0.25,0.11,-1.47,0.7
NS(=O)(=O)c1cc(-c2nnn[nH]2)c(NCc2cccs2)cc1Cl,0.69,-1.05,1.03,0.19,1.34,0.84,-1.94,0
CC(C)(C)OC(=O)Nc1ccc(CNc2nccc(Nc3cc(C(=O)OC(C)(C)C)[nH]n3)n2)cc1,2.57,-0.88,5.67,0.13,0.97,-2.08,26.1,0.26
C[C@@H]1CCC[C@H](C)N1NC(=O)c1ccc(Cl)c(S(N)(=O)=O)c1,0.07,-0.69,0.04,-0.23,-0.93,0.04,-1.59,0.4
CC(C)(C)OC(=O)NCCCCCN(CCc1ccccc1)C(=O)n1cc(-c2ccc(OC(F)(F)F)cc2)nn1,-0.13,-3.63,0.01,-1.51,-2.3,0.71,-2.16,0.4
COc1ccc(C(=O)N[C@H](C(=O)N2CCC[C@H]2C(=O)N[C@H](C(=O)C(F)(F)F)C(C)C)C(C)C)cc1,0.01,0.28,0.69,-0.09,-0.75,0.2,-1.47,1.59
O=C(CN1CCN(C(=O)c2ccco2)CC1)Nc1cc(C(F)(F)F)ccc1Cl,0.19,2.01,0.06,-0.11,-0.95,0.07,-1.45,0.51
Nc1ncnc2c1c(I)cn2[C@@H]1O[C@H](CO)[C@@H](O)[C@H]1O,2.62,-1.63,5.37,6.51,3.65,1.9,1.18,0.89
O=c1[nH]ccc2cc(F)c(NS(=O)(=O)c3ccc(N4CC[C@@H](O)C4)s3)cc12,0.78,-1.78,0.35,0.39,-0.79,0.11,-0.16,-0.69
Cn1nc2c(=O)n(CC3(O)CCN(C(=O)C[C@H](c4ccccc4)C(F)(F)F)CC3)cnc2c1-c1ccc(CN)cc1,0.68,-2.51,0.12,-0.82,-0.57,0.17,-1.86,-0.47
COc1ccc(CC[C@H]2CCC[C@@H](CCc3ccc(OC)cc3)N2C[C@@H](O)CO)cc1,0.7,-3.11,0.11,-0.1,-0.21,0.31,-2.3,-0.71
Cc1cc(C(=O)CN2CCCCC2)c(C)n1-c1ccc(Cl)cc1,-0.03,-2.43,0.02,-0.16,-0.07,0.08,-1.42,-0.41
NC(=O)c1cccc(NC(=O)CCC(=O)NCCc2cn(CCNS(=O)(=O)c3cccc(C(=O)O)c3)nn2)c1,0.47,-2.59,-0.69,0.02,-1.06,-1.68,-2.28,-0.11
O=C(NO)c1ccc(CN2CCCc3cc(Cl)ccc32)cc1,0.31,-1.3,-0.96,-0.07,0.96,-0.12,-0.45,-1.53
O=C(NO)c1cccc(C(=O)NCCc2ccccc2)c1,0.54,-1.69,1.3,0.19,-1.53,0.15,-0.23,-1.33
CCN(CC)S(=O)(=O)c1cc(Nc2nccc(-c3ccnc(-c4ccc(NC(=O)NC)cc4)c3)n2)ccc1Cl,15.6,0,0,0.81,24.1,0,0,0

Compound,ΔTm [1] [°C],ΔTm [2] [°C],ΔTm [3] [°C],ΔTm [4] [°C],ΔTm [5] [°C],ΔTm [6] [°C],ΔTm [7] [°C],ΔTm [8] [°C]
CSCC[C@H](NC(=O)[C@H](CC(=O)O)NC(C)=O)C(=O)N[C@@H](CCC(N)=O)C(=O)N[C@H](C=O)CC(=O)O (Ac-DMQD-aldehyde),0.11,-1.14,-0.29,0.02,-0.48,-0.4,-1.16,-0.9
CN1CCN(c2cc(C(=O)Nc3ncc(SCc4cccc(C(F)(F)F)c4)s3)ccn2)CC1,3.36,-0.44,-0.22,-0.03,0,-0.59,0,-2.66
CCN(CC)CCCC[C@H](NC(=O)[C@H](CC(C)C)NC(=O)[C@H](C)NC(=O)[C@H](Cc1ccccc1)NC(=O)c1ccc(C(C)(C)C)cc1)C(=O)N[C@@H](CO)C(=O)OC ({Benzoyl(4-tBu)}-FAL[Lys(Et2)]S-OMe),0.51,-1.71,-0.26,0.5,-1.01,0.31,-1.22,-1.11
Nc1ccc(-c2cccs2)cc1NC(=O)c1ccc(NC=O)cc1,0.87,2.75,1.18,-0.53,-0.36,0.54,0.14,1.27
NC(=O)C1CCCc2c1[nH]c1ccc(Cl)cc21 (stereo not given),0.6,-2.56,0.2,-0.38,0.62,0.17,-0.98,-0.37
NS(=O)(=O)OC[C@H]1C[C@@H](Nc2ncncc2C(=O)c2ccn(Cc3cccc(Br)c3)n2)C[C@@H]1O,0.71,-2.22,0.03,0.64,1.22,0.37,-1.76,-1.07
Cc1cc(C)c(CNC(=O)c2cc(-c3ccc(N4CCN(C)CC4)nc3)cc3c2c(C)cn3C(C)C)c(=O)[nH]1,0.38,-2.02,0.39,0.02,0,0.02,-1.34,-0.72
C[C@@H]1CN(c2ncc(Cl)c(Nc3ccc4c(c3)n(CCC(C)(C)O)c(=O)n4C)n2)C[C@H](C)C1(F)F,-0.67,0.35,1.82,-0.69,4.11,-8.12,4,2.58
C=CCc1cccc(CNc2nc3ccccc3n2CCC)c1O,0.28,-1.55,0.45,0.21,0.95,0.22,-1.56,0.59
CC(C)C(=O)c1c(C(C)C)nn2ccccc12,0.8,-2.97,0.95,0.19,-0.21,0.12,-2.35,0.7
O=C(CCCCCCNC(=O)c1cnc(N(c2ccccc2)c2ccccc2)nc1)NO,0.66,-2.07,0.61,0.12,-0.11,-0.28,-0.51,-0.68
COc1ccc(C(=O)C2CCN(CC(=O)N(Cc3nc4c(c(=O)[nH]3)COCC4)CC3CC3)CC2)cc1,0.52,-1.61,0.34,-0.4,-0.12,0.46,-1.35,0.91
CC(C)[C@@H]1C(=O)N(S(C)(=O)=O)[C@@H]2CCN(C(=O)/C=C/CN3CCCCC3)[C@H]21,0.18,-2.34,0.22,0.11,-1.7,0.03,-0.54,-1.12
CCCCN(Cc1ccc(C(=O)NO)cc1)C(=O)Nc1ccccc1,0.74,-1.81,0.54,0.26,-0.89,0.25,-0.07,-1.23
Cc1nc(N)c2nnn(C[C@H]3CN(Cc4nccs4)CCO3)c2n1,0.44,-3.68,-0.07,-0.32,-0.34,0.04,-1.7,1.36
CS(=O)(=O)N1CCN(C(=O)c2cnc3ccc(Cl)cc3c2-c2ccc(C3(C#N)CC3)cc2)CC1,0.55,-2.94,0.81,0.96,4.93,0.97,-2.24,-1.2
Cc1cc(-n2cccc2)c(S(C)(=O)=O)cc1C(=O)N=C(N)N,0.53,-2.59,-0.16,-0.26,-0.28,0.62,-2.33,-0.16
C[C@@H](Oc1ccc(CNC(=O)c2cccnc2Oc2ccc3c(c2)OCO3)c(F)c1)C(=O)O,0.69,-1.71,0.09,-0.5,-0.12,0.23,-1.52,-0.05
CC(C)Oc1ccc(C=O)cc1,0.27,-1.93,-0.05,0.18,-0.88,0.02,-1.79,-0.93
O=C(NCc1ccc(F)cc1)C1CCN(S(=O)(=O)c2cc(Cl)cc(Cl)c2)CC1,0.19,1.03,0.65,-0.2,-0.78,1.32,-1.86,0.75
CCS(=O)(=O)N1CC(CC#N)(n2cc(-c3ncnc4[nH]ccc34)cn2)C1,2.37,-1.2,0.85,1.28,3.43,0.18,5.08,-0.73
N[C@@H](CC(=O)Nc1ccc(Oc2cc(F)c(F)cc2Br)cc1)C(=O)O,0.75,-3.05,-0.04,0.11,-0.55,0.24,-2.19,0.54
